# According to PubChem BioAssay (NCATS):
# Inconclusive results are not listed. Activity calls are given as the source filed them. The call rests on the fitted dose curve; in most records, active means well fitted inhibition curve with a large enough effect; inconclusive means small, poorly fitted or top-dose-only effect; inactive means flat fitted curve, though single readings scatter.
# Tested on: CRL-7250
# Experiment: qHTS assay to identify novel small-molecules to repurpose for Merkel cell carcinoma treatment (AID 1296009); further: nearly all actives have a fitted effect of over 60% in size
# Conditions: MCC and control cell lines, CellTiter-Glo viability, 72 h; series mostly up to 92 µM; activity change, negative = cytotoxicity: at the top concentration
# How it was run: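 Cell viability measured by CellTiter-Glo following 72 hr compound treatment at 37 degree celsius, with NPC and MIPE libraries tested in 8- and 11-point concentration series.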
row,Compound,outcome
1,CSCC1OC(n2cnc3c(N)ncnc32)C(O)C1O (stereo not drawn),inactive
2,COc1cc2c(cc1O)C1(Cc3ccc4c(c3C1O)OCO4)[N+](C)([O-])CC2 (stereo not drawn),inactive
3,CC1=C2C(=O)C=C(CO)[C@@H]2[C@H]2OC(=O)[C@H](C)[C@@H]2[C@@H](O)C1,inactive
4,CC1=C2C[C@@]3(C)[C@@H](CCC[C@@H]3C)C[C@@]2(O)OC1=O,inactive
5,CCc1cc2c(cc1CC)CC(NCC(O)c1ccc(O)c3[nH]c(=O)ccc13)C2 (stereo not drawn),inactive
6,NCCCC[C@H](NC(=O)[C@@H]1Cc2ccccc2CN1C(=O)CCC(=O)c1ccccc1)C(=O)NCC(c1ccccc1)c1ccccc1,inactive
7,COc1cc(C2OCC3(O)C(c4ccc(O[C@@H]5O[C@H](CO)[C@@H](O)[C@H](O)[C@H]5O)c(OC)c4)OCC23O)ccc1O (stereo partly drawn),inactive [at 17.4 µM]
8,CC(C)CC(=O)n1cc(C(N)=O)c(=O)cc1C(O)c1ccccc1 (stereo not drawn),inactive
9,CC(C)C1NC(=O)C2CCCN2C1=O (stereo not drawn),inactive
10,CC(C)C[C@H](CC(=O)NO)C(=O)N[C@H](C(=O)N[C@@H](C)C(=O)NCCN)C(C)(C)C,inactive [at 9.27 µM]
11,CCC1OC(=O)C(C)CC(C)C(=O)/C(C)=C/C(C)C(=O)/C=C/C1(C)O (stereo not drawn),inactive
12,C=C1CC/C=C(/CO)C(=O)C[C@@H]2[C@@H]1CC2(C)C,inactive
13,Nc1nc2c(s1)CCN(Cc1ccc(Cl)cc1)CC2,inactive
14,C/C=C(\C)C1C(C)=CC2CCC(OS(=O)(=O)O)C(C)C2C1/C=C/C=C/C(=O)O (stereo not drawn),inactive [at 17.4 µM]
15,O=C(O)CC1(O)C(=O)Nc2ccccc21 (stereo not drawn),inactive [at 92 µM]
16,C[C@H]1O[C@@H](O[C@H]2CC[C@@]3(C)C(CC[C@]4(C)C3CC=C3C5CC(C)(C)CC[C@]5(C(=O)O)CC[C@]34C(=O)O)C2(C)C)[C@H](O)[C@@H](O)[C@@H]1O (stereo partly drawn),inactive [at 17.4 µM]
17,C[C@H]1CCN2C[C@]34C[C@@]5(C(=O)Nc6c5ccc5c6OC=CC(C)(C)O5)C(C)(C)C3C[C@]12C(=O)N4C (stereo partly drawn),inactive [at 17.4 µM]

row,Compound,outcome
1,CC1(C)CC[C@]2(C(=O)O[C@@H]3O[C@H](CO)[C@@H](O)[C@H](O)[C@H]3O)CC[C@]3(C)C(=CCC4[C@@]5(C)C[C@@H](O)[C@H](O)[C@](C)(C=O)C5CC[C@]43C)[C@@H]2[C@@H]1O (stereo partly drawn),inactive [at 17.4 µM]
2,C[C@@H]1O[C@@H](O[C@@H]2[C@@H](O[C@@H]3O[C@@H](C)[C@H](O[C@@H]4OC[C@H](O)[C@H](O[C@@H]5OC[C@@H](O)[C@H](O)[C@H]5O)[C@H]4O)[C@@H](O[C@@H]4OC[C@](O)(CO)[C@H]4O)[C@H]3O)[C@H](OC(=O)[C@]34CCC(C)(C)C[C@H]3C3=CCC5[C@@]6(C)C[C@H](O)[C@H](O[C@@H]7O[C@H](CO[C@@H]8OC[C@H](O)[C@H](O)[C@H]8O)[C@@H](O)[C@H](O)[C@H]7O)C(C)(C)C6CC[C@@]5(C)[C@]3(C)C[C@H]4O)OC[C@H]2O)[C@H](O)[C@H](O)[C@H]1O (stereo partly drawn),inactive [at 9.27 µM]
3,CC(C)(C)NCC(O)COc1cccc2c1CCCC2=O (stereo not drawn),inactive
4,Nc1c(-c2ccccc2)nc(Cl)c2c(O)n[nH]c(=O)c12,inactive
5,O=C(O)Cc1nn(Cc2nc3cc(C(F)(F)F)ccc3s2)c(=O)c2nccnc12,inactive
6,CCCCCCc1cccc(NC(=O)[C@H](N)CCP(=O)(O)O)c1,inactive [at 9.27 µM]
7,Cc1c(CN(C)C(=O)/C=C/c2cnc3c(c2)CCC(=O)N3)oc2ccccc12,inactive
8,Cc1ncc([N+](=O)[O-])n1C[C@H](O)CN1CCOCC1,inactive
9,CCC/C=C1\OC(=O)C2=C1CCC(O)C2O (stereo not drawn),inactive
10,C/C=C/C=C/C(O)=C1/C(=O)[C@]2(C)C(=O)[C@@](C)(O)[C@H]1[C@H]([C@@]1(C)OC(=O)C(C)=C1O)[C@H]2C(=O)CC/C=C/C,inactive [at 17.4 µM]
11,CC1(C)NC2N(C1=O)c1ccccc1C2(O)CC(C(=O)O)n1cnc2ccccc2c1=O (stereo not drawn),inactive [at 17.4 µM]
12,c1ccc(C(OC2CCN(CCCc3nn[nH]n3)CC2)c2ccccc2)cc1,inactive
13,C[C@H](Oc1ccc(S(C)(=O)=O)cc1C(=O)N1CCN(c2ncc(C(F)(F)F)cc2F)CC1)C(F)(F)F,inactive
14,C=C[C@H]1[C@H](O[C@@H]2O[C@H](CO[C@@H]3OC[C@](O)(CO)[C@H]3O)[C@@H](O)[C@H](O)[C@H]2O)OC=C2C(=O)OCC[C@H]21,inactive [at 17.4 µM]
15,CC1(C(=O)O)CCCC2(C)C3CCC4CC3(CCC12)CC4C(=O)O (stereo not drawn),inactive
16,Cc1nc2cc(C(=O)NCc3ccccn3)nn2c(C)c1Cc1cccc(Cl)c1,inactive
